Screening results deposited in PubChem by several laboratories.
In the library only some 4.3% were active in any assay of this set; here they are far more common.
FGF22 binding = FGF22 (human) thermal shift binding | AID 651658 | 340,000 compounds, 1.5% hits | recombinant FGF22 thermal shift, SYPRO orange fluorescence; percent of sucrose octasulfate shift, DMSO zero | activity (Tm shift, normalised), % at 9.99 µM | Q9HCT0;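 active means mean Tm shift, scaled 0 neutral to 100 positive control, at about 1.3% or above, every replicate too, limit read from the data; inconclusive means no clear call, values can overlap the other calls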
Target sequence (Q9HCT0 whole entry, looked up): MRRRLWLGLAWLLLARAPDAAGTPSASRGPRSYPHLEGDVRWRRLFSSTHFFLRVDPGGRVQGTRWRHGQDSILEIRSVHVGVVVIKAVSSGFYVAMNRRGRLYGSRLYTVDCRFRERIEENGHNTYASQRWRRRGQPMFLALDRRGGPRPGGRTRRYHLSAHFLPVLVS
MITF TRPM1 HTS = activators of MITF-driven TRPM1 promoter activity in SK-MEL-5 cells. SK-MEL-5 TRPM1-promoter luciferase, 24 h; % of positive control, neutral wells = 0. activation, % at 12.5 µM. 300,000 compounds, 0.75% hits. AID 588334;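 active means mean activation of at least 80% with every replicate also reaching 80%; inconclusive means mean reaches 80% but some replicate falls short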;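 further: 0% = neutral control wells and 100% = parthenolide positive control wells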
Wnt bcat act = activates Wnt/beta-catenin signaling in a reporter cell assay; 300,000 compounds, 1.2% hits; activation, % at 9.35 µM; activator, plate reader; in the data active means activation above about 30%, passing the limit was not always enough; inconclusive means no clear call, values can overlap the other calls;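 further: 0% = neutral control wells and 100% = positive control wells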
SMARCA2 act = increases SMARCA2 function in MMTV reporter cells. 370,000 compounds, 1% hits. activation, % at 9.1 µM. AID 652017. MG213 cells, MMTV-luciferase reporter, dexamethasone, overnight; in the data active means activation above about 7.8%;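 further: 0% = vehicle wells and 100% = reference activator wells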
esBAF inh = inhibitors of esBAF chromatin remodeling in mouse ES cells. Bmi1-luciferase knock-in reporter, 24 h; 100% = twice the neutral-well signal. reporter increase, % at 12.5 µM. 350,000 compounds, 2% hits. AID 602393; in the data active means activation above about 40%; inconclusive means no clear call, values can overlap the other calls;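 further: 0% = median of the plate's neutral control wells and 100% = double that signal; a rise in the Bmi1 reporter signal indicates esBAF inhibition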
MLL AF4-AF9 inh = blocks AF4 peptide binding to human AF9; inhibition, % at 10 µM; P42568; AID 651704; AlphaScreen, biotin-AF4 peptide binding to FLAG-AF9; 350,000 compounds, 0.47% hits;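 active means every replicate reaching a set inhibition limit, whatever the replicate mean, cut at about 25% in these data; inconclusive means mean inhibition reaches that limit but some replicates miss it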;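 further: 0% = plate neutral control median and 100% = total signal loss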
Starred values were filed as active, the others as inactive; ? = inconclusive; · = no result shown; ! = a repeat was not active.

SMILES | FGF22 binding | MITF TRPM1 HTS | Wnt bcat act | SMARCA2 act | esBAF inh | MLL AF4-AF9 inh
O=C(O)c1cccc(-c2csc(C(O)c3ccccc3)n2)c1 (stereo unspecified) | 0 | · | 35* | -4 | 43* | -2
CCOC(=O)c1cnn(-c2ccc(C)cc2)c1N | · | 77 | 44* | 0 | 56* | ·
CCc1cc2c(=O)c(-c3nc4ccccc4[nH]3)coc2cc1OC(=O)N1CCOCC1 | · | 17 | 13 | 1 | 68* | ·
COc1cc(OC)cc(-c2nc3cc(C)ccc3o2)c1 | · | 52 | 57* | 8 | 45* | ·
O=C(Cc1cccc2ccccc12)Nc1ccccc1 | 0 | 4 | 0 | -4 | · | -3
COc1ccccc1CNC(=O)COc1ccccc1C(=O)c1cnn(-c2ccccc2)c1 | 0 | 89* | 58* | 2 | 75* | 3
Cc1cc(=O)[nH]c(=O)n1Cc1ccccc1 | 43* | 3 | -3 | -1 | -5 | -2
CC(C)c1ccc2c(c1)C(c1cccs1)=NNC(c1ccncc1)=N2 | 0 | 12 | 0 | 1 | 4 | 5
Cc1noc(C)c1S(=O)(=O)N(C)C[C@@H]1Oc2c(cccc2N(C)C)C(=O)N([C@@H](C)CO)C[C@H]1C | 0 | · | · | · | 6 | -16
O=C(COc1cccc2cccnc12)NCC(F)(F)F | · | 0 | 12 | -1 | -10 | ·
O=C(C[C@H]1CC[C@@H]2[C@H](COC[C@H](O)CN2Cc2ccccc2F)O1)N[C@@H]1CCN(Cc2ccccc2)C1 | 0 | · | · | · | -4 | 5
O=C(CSc1nnc2ccccn12)c1ccc(Cl)cc1 | 43* | 38 | 36* | 7 | 22 | 0
COc1ccc(NC(=O)c2ccccc2)c([N+](=O)[O-])c1 | 0 | 43 | 7 | 8 | · | 5
CC(C)NC(=O)Nc1cccc2c1O[C@@H](CN(C)C(=O)Nc1ccc(F)cc1)[C@@H](C)CN([C@@H](C)CO)C2=O | 0 | · | · | · | -2 | 0
C[C@@H]1CN([C@@H](C)CO)C(=O)c2cc(NC(=O)Nc3cccc4ccccc34)ccc2O[C@H]1CN(C)C(=O)Nc1ccccc1 | 0 | · | · | · | 0 | 1
Cc1cc(/C=C2\SC(=S)N(Cc3ccco3)C2=O)c(C)n1-c1cccnc1 | · | · | · | 5 | 43* | ·
COc1ccccc1/C=N/n1c(N)c(S(=O)(=O)c2cccs2)c2nc3ccccc3nc21 | · | · | · | -2 | 41* | ·
CO[C@@H]1CN(C)C(=O)c2ccc(NC(=O)Nc3cccc(F)c3)cc2OC[C@H](C)N(C(=O)Nc2c(C)noc2C)C[C@H]1C | 0 | · | · | · | -3 | 2
Cc1ccc(C(=O)Nc2cc3c(cc2Cl)OCCCO3)cc1 | · | 72 | · | 3 | 69* | ·
CCCCNC(=O)C1(C)CCCCN1C(=O)c1csnn1 (stereo unspecified) | 44* | · | -2 | 1 | -2 | -6
CC(=O)c1c(O)cc(C)n(-c2ccc(F)cc2)c1=O | 44* | -3 | -5 | 3 | · | -2
C=CC[C@@H](OC(=O)Nc1ccc(SC)cc1)c1ccc(OCCO)cc1 | 0 | · | · | · | · | -3
COc1cccc(Nc2nc(CC(C)=O)ns2)c1 | · | 14 | · | 3 | · | ·
COC(=O)CCNC(=O)c1ccc2nc(Cc3ccc(OC)cc3)oc2c1 | 0 | 4 | 6 | -4 | 3 | -5
O=C(NCCN1CCOCC1)C1CCN(c2nc3ccccc3o2)CC1 | 0 | 3 | -1 | · | -5 | 40*
SMILES | FGF22 binding | MITF TRPM1 HTS | Wnt bcat act | SMARCA2 act | esBAF inh | MLL AF4-AF9 inh
COc1ccc(NC(=O)Nc2ccc3c(c2)C(=O)N([C@H](C)CO)C[C@@H](C)[C@H](CN(C)Cc2ccncc2)OCCCC[C@H](C)O3)cc1 | -1 | · | · | · | 1 | 9
COc1ccc(-c2nc3c4ccccc4ccn3c2CN2CCOCC2)cc1OC | 0 | 44 | 28 | -1 | 57* | 5
COc1ccccc1-c1nc(C#N)c(NCCCn2ccnc2)o1 | 0 | -12 | 1 | -2 | · | 0
COc1ccc(NC(=O)CSc2nc(SC)ns2)cc1 | 0 | 108* | ? | 2 | 56* | 0
CO[C@H]1CN(C)C(=O)c2ccc(NS(C)(=O)=O)cc2OC[C@@H](C)N(C)C[C@@H]1C | 0 | · | · | · | -2 | -1
COc1ccc(NC(=O)N(C)C[C@@H]2Oc3ccc(NS(=O)(=O)c4ccc(OC)cc4)cc3C(=O)N([C@@H](C)CO)C[C@@H]2C)cc1 | 0 | · | · | · | -4 | 2
CO[C@H]1CN(C)C(=O)c2cc(NS(=O)(=O)c3ccc(Cl)cc3)ccc2OC[C@H](C)N(C)C[C@@H]1C | · | · | · | · | 2 | -1
COc1cccc(OCc2cc(C(=O)N(C)Cc3nccn3C)no2)c1 | 0 | ? | 29 | 6 | 69* | 0
CCC(=O)Nc1ccc(C(=O)OCc2ccccc2Cl)cc1 | · | 121* | · | 4 | ? | ·
C=CCc1ccc(OCC(O)COCC)c(OC)c1 (stereo unspecified) | · | 93* | · | 7 | 41* | ·
CN1C(=O)N[C@@H]2c3ccccc3O[C@@]1(C)[C@@H]2COC(=O)c1ccccc1 | 0 | · | · | · | · | 1
O=C(C[C@@H]1CC[C@H]2[C@@H](COC[C@@H](O)CN2C(=O)Nc2ccc(F)cc2)O1)NCCCN1CCOCC1 | 0 | · | · | · | -1 | 31*
COc1ccc(S(=O)(=O)Nc2ccc3c(c2)C(=O)N([C@H](C)CO)C[C@H](C)[C@@H](CN(C)C(=O)NC(C)C)OCCCC[C@H](C)O3)cc1 | 0 | · | · | · | 2 | 0
COC(=O)[C@H]1C[C@@]2(O)CN(S(=O)(=O)c3ccc(C)cc3)C[C@@]2(OC(=O)NCC2CCCCC2)C[C@H]1C(=O)OC | 0 | · | -1 | -5 | 52* | 1
COc1ccc(C(=O)Nc2nc3ccccc3s2)cc1 | 1 | · | 11 | 1 | -62 | 13
COc1ccc(-n2cc(CNCc3cccnc3)c(-c3cccc(F)c3)n2)cc1 | 0 | 8 | 1 | -2 | 3 | 0
CSc1nc2sc(-c3ccccc3)cc2c(=O)n1N | · | 15 | · | 6 | 57* | ·
C[C@@H]1CN([C@H](C)CO)C(=O)c2cc(NC(=O)Nc3ccc(F)cc3)ccc2O[C@H]1CN(C)C(=O)Nc1cccc2ccccc12 | 0 | · | · | · | -6 | -1
O=C(Nc1ccc2nc(-c3ccccc3)[nH]c2c1)c1ccco1 | · | · | 54* | 5 | 54* | ·
CCS(=O)(=O)N1CCCCN2[C@@H](CO)[C@@H](c3ccc(C4=CCCC4)cc3)[C@@H]2C1 | 1 | · | · | · | -9 | 3
O=C(Nc1ccc(SC(F)F)cc1)c1ccc2nccnc2c1 | 0 | 46 | · | -2 | 122* | 8
